# Reference: paper PMC7862700, “An all-to-all approach to the identification of sequence-specific readers for epigenetic DNA modifications on cytosine”
# How the values were obtained:
# Assay in all cases: DAPPL (digital affinity profiling via proximity ligation, sequencing); 10 mM Tris-HCl pH 7.5, 50 mM NaCl, 1 mM DTT, 4% glycerol, room temperature, 30 min; GST-TFs on glutathione beads, 16-mer random dsDNA library, 0.1% formaldehyde crosslink after washing; high values mean tight binding
# [1] = molecular target: T1, FLI1 (Homo sapiens, UniProt Q01543 1-452); conditions: protein: recombinant; tags: N-terminal GST; dsDNA, one strand shown
# T1 sequence: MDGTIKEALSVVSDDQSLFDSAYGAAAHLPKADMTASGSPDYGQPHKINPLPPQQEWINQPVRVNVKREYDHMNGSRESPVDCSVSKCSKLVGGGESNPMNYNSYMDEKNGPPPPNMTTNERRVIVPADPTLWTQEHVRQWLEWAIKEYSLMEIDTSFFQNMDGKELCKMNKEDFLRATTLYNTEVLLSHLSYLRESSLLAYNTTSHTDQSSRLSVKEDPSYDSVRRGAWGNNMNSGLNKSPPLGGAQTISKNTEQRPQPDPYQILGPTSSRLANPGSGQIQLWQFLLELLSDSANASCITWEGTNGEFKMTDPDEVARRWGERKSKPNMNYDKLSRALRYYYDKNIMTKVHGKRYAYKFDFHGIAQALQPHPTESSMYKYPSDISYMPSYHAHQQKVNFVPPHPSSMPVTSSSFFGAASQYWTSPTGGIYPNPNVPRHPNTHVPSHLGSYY
# Method in brief: (§1)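 Binding signal is given per hexamer as its read frequency for a factor divided by its frequency in the tag-only sample. GST-fused human transcription factors were expressed in yeast, captured on glutathione beads, barcoded with DNA and pooled with that sample, then incubated with 200 nmole of a 16-mer random double-stranded DNA library in Tris/NaCl/DTT/glycerol buffer for 30 min at room temperature. The pools were then washed, crosslinked, proximity-ligated, amplified by PCR and sequenced on an Illumina NextSeq500.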
# [2] = molecular target: T2, ELK1 (Homo sapiens, UniProt P19419 1-428); conditions: protein: recombinant; tags: N-terminal GST; dsDNA, one strand shown
# T2 sequence: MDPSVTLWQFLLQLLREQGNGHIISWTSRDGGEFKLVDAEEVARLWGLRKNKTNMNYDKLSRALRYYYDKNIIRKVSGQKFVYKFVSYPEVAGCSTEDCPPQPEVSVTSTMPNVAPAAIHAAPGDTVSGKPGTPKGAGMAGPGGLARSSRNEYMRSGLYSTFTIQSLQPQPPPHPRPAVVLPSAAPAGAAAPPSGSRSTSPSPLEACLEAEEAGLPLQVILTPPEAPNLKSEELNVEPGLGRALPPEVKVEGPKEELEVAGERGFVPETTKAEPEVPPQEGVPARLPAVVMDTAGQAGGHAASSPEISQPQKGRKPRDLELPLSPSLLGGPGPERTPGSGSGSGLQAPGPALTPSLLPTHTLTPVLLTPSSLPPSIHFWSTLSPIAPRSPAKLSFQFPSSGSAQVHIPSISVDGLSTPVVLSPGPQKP
# Method in brief: as §1
# [3] = molecular target: T3, GABPA (Homo sapiens, UniProt Q06546 1-454); conditions: protein: recombinant; tags: N-terminal GST; dsDNA, one strand shown
# T3 sequence: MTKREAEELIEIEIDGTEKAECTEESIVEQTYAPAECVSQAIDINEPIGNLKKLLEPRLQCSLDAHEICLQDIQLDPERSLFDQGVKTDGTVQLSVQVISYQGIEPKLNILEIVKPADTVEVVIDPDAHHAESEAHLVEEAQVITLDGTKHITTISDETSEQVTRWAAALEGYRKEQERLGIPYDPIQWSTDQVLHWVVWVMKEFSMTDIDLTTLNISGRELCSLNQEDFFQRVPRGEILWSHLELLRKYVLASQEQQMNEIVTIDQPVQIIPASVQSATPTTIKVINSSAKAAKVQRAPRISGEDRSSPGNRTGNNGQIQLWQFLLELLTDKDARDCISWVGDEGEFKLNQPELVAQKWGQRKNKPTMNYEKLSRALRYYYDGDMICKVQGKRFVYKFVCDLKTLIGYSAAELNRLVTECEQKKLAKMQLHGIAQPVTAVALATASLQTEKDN
# Method in brief: as §1
# [4] = molecular target: T4, ERG (Homo sapiens, UniProt P11308 1-479); conditions: protein: recombinant; tags: N-terminal GST; dsDNA, one strand shown
# T4 sequence: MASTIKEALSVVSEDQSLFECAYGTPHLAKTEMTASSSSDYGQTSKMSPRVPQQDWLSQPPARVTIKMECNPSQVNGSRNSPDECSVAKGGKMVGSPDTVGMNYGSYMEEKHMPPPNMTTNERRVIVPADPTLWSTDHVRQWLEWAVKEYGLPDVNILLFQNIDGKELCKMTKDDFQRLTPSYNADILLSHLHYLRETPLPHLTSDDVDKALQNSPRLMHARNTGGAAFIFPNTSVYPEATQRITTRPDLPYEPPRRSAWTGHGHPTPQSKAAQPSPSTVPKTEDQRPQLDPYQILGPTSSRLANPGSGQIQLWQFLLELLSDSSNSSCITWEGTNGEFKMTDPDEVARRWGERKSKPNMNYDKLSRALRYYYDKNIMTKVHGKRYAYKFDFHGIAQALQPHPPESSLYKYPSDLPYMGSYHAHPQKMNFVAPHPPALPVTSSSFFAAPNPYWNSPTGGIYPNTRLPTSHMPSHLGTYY
# Method in brief: as §1
# [5] = molecular target: ELF1 (Homo sapiens, UniProt P32519 1-619); conditions: protein: recombinant; tags: N-terminal GST; dsDNA, one strand shown
# Sequence of ELF1 (P32519 whole entry): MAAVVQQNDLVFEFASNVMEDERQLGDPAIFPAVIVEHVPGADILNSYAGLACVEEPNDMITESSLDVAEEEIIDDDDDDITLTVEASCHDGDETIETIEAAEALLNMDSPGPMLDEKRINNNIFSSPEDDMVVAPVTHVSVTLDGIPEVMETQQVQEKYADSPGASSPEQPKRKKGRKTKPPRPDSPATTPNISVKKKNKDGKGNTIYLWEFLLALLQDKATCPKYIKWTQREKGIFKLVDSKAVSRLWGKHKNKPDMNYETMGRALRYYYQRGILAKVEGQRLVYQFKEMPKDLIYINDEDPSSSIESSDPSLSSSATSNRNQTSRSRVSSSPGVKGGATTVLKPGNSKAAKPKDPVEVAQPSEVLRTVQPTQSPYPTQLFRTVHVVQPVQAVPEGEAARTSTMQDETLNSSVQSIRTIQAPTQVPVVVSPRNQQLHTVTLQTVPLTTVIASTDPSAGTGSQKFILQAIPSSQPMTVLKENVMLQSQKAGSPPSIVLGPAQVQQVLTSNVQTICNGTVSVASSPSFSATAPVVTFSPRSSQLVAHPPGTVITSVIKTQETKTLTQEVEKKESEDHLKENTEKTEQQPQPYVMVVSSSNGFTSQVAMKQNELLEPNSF
# Method in brief: as §1
# [6] = molecular target: T5, EHF (Homo sapiens, UniProt Q9NZC4 1-300); conditions: protein: recombinant; tags: N-terminal GST; dsDNA, one strand shown
# T5 sequence: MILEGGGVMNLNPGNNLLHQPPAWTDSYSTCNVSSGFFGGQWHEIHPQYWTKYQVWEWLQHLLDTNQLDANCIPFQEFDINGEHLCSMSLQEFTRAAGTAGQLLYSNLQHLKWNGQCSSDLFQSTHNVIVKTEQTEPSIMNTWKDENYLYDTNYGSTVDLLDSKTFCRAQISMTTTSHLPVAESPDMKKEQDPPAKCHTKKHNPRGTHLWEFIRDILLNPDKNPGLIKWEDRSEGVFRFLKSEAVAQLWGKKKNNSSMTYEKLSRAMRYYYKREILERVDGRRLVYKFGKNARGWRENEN
# Method in brief: as §1
# [7] = molecular target: SPI1 (Homo sapiens, UniProt P17947 1-270); conditions: protein: recombinant; tags: N-terminal GST; dsDNA, one strand shown
# Method in brief: as §1
# [8] = molecular target: SPIB (Homo sapiens, UniProt Q01892 1-262); conditions: protein: recombinant; tags: N-terminal GST; dsDNA, one strand shown
# Sequence of SPIB (Q01892 whole entry): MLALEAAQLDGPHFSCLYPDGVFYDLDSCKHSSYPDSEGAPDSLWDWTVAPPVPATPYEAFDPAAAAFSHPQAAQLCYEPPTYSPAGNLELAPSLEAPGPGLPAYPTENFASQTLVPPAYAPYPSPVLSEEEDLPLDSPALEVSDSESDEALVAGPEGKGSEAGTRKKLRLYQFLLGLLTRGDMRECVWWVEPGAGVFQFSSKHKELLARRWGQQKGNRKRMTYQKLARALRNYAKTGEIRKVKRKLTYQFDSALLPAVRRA
# Method in brief: as §1
# [9] = molecular target: T6, ELK3 (Homo sapiens, UniProt P41970 1-407); conditions: protein: recombinant; tags: N-terminal GST; dsDNA, one strand shown
# T6 sequence: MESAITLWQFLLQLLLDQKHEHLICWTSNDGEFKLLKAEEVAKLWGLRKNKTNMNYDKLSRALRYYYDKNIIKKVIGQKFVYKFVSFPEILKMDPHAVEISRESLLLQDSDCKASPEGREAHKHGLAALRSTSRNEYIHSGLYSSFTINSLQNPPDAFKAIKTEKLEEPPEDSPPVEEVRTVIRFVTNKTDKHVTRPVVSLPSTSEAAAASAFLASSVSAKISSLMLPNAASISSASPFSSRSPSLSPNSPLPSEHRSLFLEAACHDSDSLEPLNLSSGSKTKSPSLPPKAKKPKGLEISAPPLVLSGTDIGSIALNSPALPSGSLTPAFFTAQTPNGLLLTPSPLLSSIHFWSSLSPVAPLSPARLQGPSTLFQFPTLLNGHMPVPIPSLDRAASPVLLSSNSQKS
# Method in brief: as §1
# [10] = molecular target: T7, FEV (Homo sapiens, UniProt Q99581 1-238); conditions: protein: recombinant; tags: N-terminal GST; dsDNA, one strand shown
# T7 sequence: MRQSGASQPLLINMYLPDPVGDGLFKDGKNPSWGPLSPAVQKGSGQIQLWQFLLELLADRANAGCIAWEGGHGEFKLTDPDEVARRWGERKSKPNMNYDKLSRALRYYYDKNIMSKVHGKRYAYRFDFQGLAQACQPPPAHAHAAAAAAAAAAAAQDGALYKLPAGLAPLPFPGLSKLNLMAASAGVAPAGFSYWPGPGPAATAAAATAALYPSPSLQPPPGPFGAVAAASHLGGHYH
# Method in brief: as §1
# [11] = molecular target: ETV5 (Homo sapiens, UniProt P41161 1-510); conditions: protein: recombinant; tags: N-terminal GST; dsDNA, one strand shown
# Sequence of ETV5 (P41161 whole entry): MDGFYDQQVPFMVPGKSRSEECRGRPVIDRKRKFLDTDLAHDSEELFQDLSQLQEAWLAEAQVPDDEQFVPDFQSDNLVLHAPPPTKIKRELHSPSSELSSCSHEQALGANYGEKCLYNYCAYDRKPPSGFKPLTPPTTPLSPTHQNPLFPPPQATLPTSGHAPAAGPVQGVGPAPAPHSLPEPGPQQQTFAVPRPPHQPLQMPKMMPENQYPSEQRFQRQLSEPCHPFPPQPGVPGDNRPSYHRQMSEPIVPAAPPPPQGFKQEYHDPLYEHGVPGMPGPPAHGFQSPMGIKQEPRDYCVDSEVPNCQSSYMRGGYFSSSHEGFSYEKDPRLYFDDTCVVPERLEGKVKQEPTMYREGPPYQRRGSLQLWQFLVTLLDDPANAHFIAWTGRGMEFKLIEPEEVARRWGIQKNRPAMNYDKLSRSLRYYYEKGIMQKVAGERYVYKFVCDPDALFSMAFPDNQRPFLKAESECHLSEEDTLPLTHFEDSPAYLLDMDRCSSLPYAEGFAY
# Method in brief: as §1
# [12] = molecular target: HSF1 (Homo sapiens, UniProt Q00613 1-529); conditions: protein: recombinant; tags: N-terminal GST; chain copies: 3; dsDNA, one strand shown
# Sequence of HSF1 (Q00613 whole entry): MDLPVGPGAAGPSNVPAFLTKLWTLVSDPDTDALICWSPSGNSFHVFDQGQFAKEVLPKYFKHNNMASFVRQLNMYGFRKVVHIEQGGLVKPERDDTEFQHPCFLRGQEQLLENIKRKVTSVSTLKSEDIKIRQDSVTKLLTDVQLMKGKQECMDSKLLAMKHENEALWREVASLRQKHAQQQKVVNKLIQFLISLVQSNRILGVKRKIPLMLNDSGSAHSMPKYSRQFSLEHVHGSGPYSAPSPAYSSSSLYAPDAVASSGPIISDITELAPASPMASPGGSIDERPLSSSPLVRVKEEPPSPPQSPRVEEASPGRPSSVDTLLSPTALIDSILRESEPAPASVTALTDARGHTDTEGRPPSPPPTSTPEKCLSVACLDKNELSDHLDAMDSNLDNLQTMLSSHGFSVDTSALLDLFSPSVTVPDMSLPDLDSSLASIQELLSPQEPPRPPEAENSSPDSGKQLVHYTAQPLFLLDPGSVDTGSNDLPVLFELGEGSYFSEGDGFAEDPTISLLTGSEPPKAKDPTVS
# Method in brief: as §1
# [13] = molecular target: T8, SPIC (Homo sapiens, UniProt Q8N5J4 1-248); conditions: protein: recombinant; tags: N-terminal GST; dsDNA, one strand shown
# T8 sequence: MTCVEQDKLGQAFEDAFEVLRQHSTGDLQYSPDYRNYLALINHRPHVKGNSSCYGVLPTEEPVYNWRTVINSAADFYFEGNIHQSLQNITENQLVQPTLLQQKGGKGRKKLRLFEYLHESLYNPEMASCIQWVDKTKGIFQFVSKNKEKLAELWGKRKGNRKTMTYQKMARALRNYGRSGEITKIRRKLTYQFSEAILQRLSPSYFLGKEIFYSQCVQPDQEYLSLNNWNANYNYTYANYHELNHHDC
# Method in brief: as §1
# [14] = molecular target: ELF4 (Homo sapiens, UniProt Q99607 1-663); conditions: protein: recombinant; tags: N-terminal GST; dsDNA, one strand shown
# Sequence of ELF4 (Q99607 whole entry): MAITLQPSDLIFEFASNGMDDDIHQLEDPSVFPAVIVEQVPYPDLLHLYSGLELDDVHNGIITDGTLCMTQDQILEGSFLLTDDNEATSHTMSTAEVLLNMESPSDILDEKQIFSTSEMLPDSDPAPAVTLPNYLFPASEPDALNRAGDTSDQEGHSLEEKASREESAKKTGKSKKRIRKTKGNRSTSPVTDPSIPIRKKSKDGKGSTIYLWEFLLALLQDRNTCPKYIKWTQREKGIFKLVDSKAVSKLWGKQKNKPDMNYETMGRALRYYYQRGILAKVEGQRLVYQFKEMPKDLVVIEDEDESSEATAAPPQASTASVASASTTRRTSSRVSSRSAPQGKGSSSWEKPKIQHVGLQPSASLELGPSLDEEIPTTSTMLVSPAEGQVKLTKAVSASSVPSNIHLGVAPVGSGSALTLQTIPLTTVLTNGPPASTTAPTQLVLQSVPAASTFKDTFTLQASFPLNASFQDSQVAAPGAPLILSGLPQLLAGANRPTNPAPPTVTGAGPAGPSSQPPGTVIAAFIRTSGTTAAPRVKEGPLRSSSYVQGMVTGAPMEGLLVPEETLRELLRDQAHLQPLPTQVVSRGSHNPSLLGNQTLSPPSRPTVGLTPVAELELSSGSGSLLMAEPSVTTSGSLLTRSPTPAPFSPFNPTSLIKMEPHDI
# Method in brief: as §1
# [15] = molecular target: T9, ELK4 (Homo sapiens, UniProt P28324-2 1-405); conditions: protein: recombinant; tags: N-terminal GST; dsDNA, one strand shown
# T9 sequence: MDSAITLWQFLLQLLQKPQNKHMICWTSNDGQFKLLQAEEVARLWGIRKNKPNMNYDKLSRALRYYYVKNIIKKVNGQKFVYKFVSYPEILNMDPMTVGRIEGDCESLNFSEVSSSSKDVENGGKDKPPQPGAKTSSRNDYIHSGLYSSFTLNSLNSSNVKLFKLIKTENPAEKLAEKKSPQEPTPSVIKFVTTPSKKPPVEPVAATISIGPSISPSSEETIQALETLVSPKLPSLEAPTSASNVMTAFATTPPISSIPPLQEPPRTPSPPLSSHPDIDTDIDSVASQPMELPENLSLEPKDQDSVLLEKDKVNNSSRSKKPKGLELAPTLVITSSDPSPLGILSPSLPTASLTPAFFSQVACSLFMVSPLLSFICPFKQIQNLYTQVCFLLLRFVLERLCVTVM
# Method in brief: as §1
# [16] = molecular target: T10, ETV2 (Homo sapiens, UniProt O00321 1-342); conditions: protein: recombinant; tags: N-terminal GST; dsDNA, one strand shown
# T10 sequence: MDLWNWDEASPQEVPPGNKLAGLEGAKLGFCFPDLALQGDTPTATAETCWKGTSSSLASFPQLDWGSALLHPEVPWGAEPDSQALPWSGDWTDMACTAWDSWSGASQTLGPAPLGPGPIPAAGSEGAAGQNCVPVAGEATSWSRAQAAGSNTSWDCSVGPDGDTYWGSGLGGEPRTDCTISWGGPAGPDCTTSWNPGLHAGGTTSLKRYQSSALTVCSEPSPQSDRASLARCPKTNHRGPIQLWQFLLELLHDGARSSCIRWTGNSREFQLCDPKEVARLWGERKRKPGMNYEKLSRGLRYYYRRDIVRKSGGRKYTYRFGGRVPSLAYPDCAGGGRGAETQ
# Method in brief: as §1
# [17] = molecular target: T11, ELF3 (Homo sapiens, UniProt P78545 1-371); conditions: protein: recombinant; tags: N-terminal GST; dsDNA, one strand shown
# T11 sequence: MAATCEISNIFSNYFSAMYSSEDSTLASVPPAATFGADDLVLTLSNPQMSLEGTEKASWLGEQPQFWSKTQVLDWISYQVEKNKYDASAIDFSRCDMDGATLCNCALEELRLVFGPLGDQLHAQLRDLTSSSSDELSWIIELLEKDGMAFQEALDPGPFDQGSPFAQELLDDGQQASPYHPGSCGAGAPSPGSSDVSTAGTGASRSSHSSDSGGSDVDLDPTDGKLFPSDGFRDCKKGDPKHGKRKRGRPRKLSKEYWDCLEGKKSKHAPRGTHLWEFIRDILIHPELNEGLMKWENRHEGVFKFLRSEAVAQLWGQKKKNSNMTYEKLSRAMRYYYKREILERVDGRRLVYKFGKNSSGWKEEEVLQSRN
# Method in brief: as §1
# [18] = molecular target: CRX (Homo sapiens, UniProt O43186 1-299); conditions: protein: recombinant; tags: N-terminal GST; dsDNA, one strand shown
# Sequence of CRX (O43186 whole entry): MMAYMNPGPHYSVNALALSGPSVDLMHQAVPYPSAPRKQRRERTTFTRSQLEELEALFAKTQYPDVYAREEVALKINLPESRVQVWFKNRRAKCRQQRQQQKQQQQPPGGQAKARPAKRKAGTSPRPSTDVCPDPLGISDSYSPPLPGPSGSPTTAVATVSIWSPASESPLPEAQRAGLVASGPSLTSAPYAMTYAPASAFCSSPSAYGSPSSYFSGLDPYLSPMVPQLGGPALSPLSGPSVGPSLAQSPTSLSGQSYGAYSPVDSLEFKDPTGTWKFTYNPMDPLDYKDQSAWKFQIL
# Method in brief: as §1
# [19] = molecular target: ETV1 (Homo sapiens, UniProt P50549 1-477); conditions: protein: recombinant; tags: N-terminal GST; dsDNA, one strand shown
# Sequence of ETV1 (P50549 whole entry): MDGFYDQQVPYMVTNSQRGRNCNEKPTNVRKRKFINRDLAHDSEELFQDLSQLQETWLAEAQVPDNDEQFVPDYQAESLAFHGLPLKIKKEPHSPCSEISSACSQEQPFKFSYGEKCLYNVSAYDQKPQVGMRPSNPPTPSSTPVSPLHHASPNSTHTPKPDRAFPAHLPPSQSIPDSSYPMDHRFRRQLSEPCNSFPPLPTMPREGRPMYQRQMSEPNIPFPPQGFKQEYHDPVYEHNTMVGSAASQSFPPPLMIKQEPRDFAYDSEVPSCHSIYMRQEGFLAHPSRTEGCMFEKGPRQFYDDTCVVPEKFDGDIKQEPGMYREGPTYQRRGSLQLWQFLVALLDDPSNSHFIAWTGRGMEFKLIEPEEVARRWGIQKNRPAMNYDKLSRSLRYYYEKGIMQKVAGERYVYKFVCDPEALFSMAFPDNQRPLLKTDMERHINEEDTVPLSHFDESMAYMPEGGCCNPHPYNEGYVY
# Method in brief: as §1
sequence,measurement,setting,value
TCTTTC,binding signal,[1],"1.43 fold enrichment (6-mer frequency, TF over GST control)"
same,binding signal,[2],"1.27 fold enrichment (6-mer frequency, TF over GST control)"
same,binding signal,[3],"1.41 fold enrichment (6-mer frequency, TF over GST control)"
same,binding signal,[4],"1.3 fold enrichment (6-mer frequency, TF over GST control)"
same,binding signal,[5],"1.37 fold enrichment (6-mer frequency, TF over GST control)"
same,binding signal,[6],"1.43 fold enrichment (6-mer frequency, TF over GST control)"
same,binding signal,[7],"1.51 fold enrichment (6-mer frequency, TF over GST control)"
same,binding signal,[8],"1.41 fold enrichment (6-mer frequency, TF over GST control)"
same,binding signal,[9],"1.39 fold enrichment (6-mer frequency, TF over GST control)"
same,binding signal,[10],"1.39 fold enrichment (6-mer frequency, TF over GST control)"
same,binding signal,[11],"1.36 fold enrichment (6-mer frequency, TF over GST control)"
same,binding signal,[12],"1.82 fold enrichment (6-mer frequency, TF over GST control)"
same,binding signal,[13],"1.31 fold enrichment (6-mer frequency, TF over GST control)"
same,binding signal,[14],"1.32 fold enrichment (6-mer frequency, TF over GST control)"
same,binding signal,[15],"1.46 fold enrichment (6-mer frequency, TF over GST control)"
same,binding signal,[16],"1.42 fold enrichment (6-mer frequency, TF over GST control)"
same,binding signal,[17],"1.19 fold enrichment (6-mer frequency, TF over GST control)"
same,binding signal,[18],"1.41 fold enrichment (6-mer frequency, TF over GST control)"
same,binding signal,[19],"1.47 fold enrichment (6-mer frequency, TF over GST control)"
